Most compounds without a hit are left out; they make up all but 8% or so of the library.
SARS PLP yeast: qHTS of Yeast-based Assay for SARS-CoV PLP. S. cerevisiae expressing SARS-CoV PLpro, growth rescue. Potency, µM (titrated, usually from 32.9 µM), inactives show at the highest dose activity, positive = growth rescue, hits mostly activators. actives 0.19% (n = 330,000). AID 485353, 2010; calls by dose curve; also: potency is read from the fitted curve at half-maximal effect; 0% is about no effect; nearly all actives have a fitted effect of over 55% in size
FMDV inh: High Throughput Screening for Foot and Mouth Disease Virus Antivirals | FMDV antiviral cell-based qHTS | Potency, µM (titrated, usually from 57.9 µM), for inactives: at the highest dose activity change, negative = inhibition, actives largely listed as inhibitors | actives 1.2% (n = 410,000) | AID 1159524, 2015; calls by dose curve; tested in HEK293T cells; also: read-out not given here; potency is read from the fitted curve at half-maximal effect; % is scaled to controls: 0 for no effect and ±100 for the full control effect; nearly all actives have a fitted effect of over 45% in size
HCMV antiviral: qHTS Assay for inhibitors of the human cytomegalovirus (HCMV); HFF cells, HCMV-luciferase reporter, 72 h; stronger effect = lower value; activity change, negative = inhibition, % at 57.5 µM; actives 4.5% (n = 410,000); AID 1259415, 2018; in the data active = activity change below about -60%; inconclusive = no clear call, values can overlap the other calls; inactive = above about -39%; also: % is scaled to controls: 0 for no effect and ±100 for the full control effect
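HFF cells seeded 16 h at 37C, treated with compounds, infected with luciferase-reporter HCMV at MOI 1 PFU/cell; luciferase read at 72 h post infection, normalized to buffer-only and Salinomycin controls.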
HCV inhibitor: qHTS Assay for Inhibitors of Hepatitis C Virus (HCV) | Huh7.5.1 HCVcc-Cre infection, luciferase reporter, 44 h | Potency, µM (doses to about 41.8 µM), without a hit: at the highest dose activity change, negative = inhibition, actives largely listed as inhibitors | actives 3.4% (n = 340,000); active = well fitted inhibition curve with a large enough effect; inconclusive = small, poorly fitted or top-dose-only effect, or another doubt; inactive = no such curve, though single readings can be large or run the other way; also: potency is read from the fitted curve at half-maximal effect; % is scaled to controls: 0 for no effect and ±100 for the full control effect
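Cells seeded at 1,000/well and cultured 4 h, then compounds added followed by HCVcc-Cre virus (~0.5 moi). After 44 h further culture, luciferase substrate was added, plates held 15 min at room temperature, and luminescence read for 15 sec.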
Marburg entry inh: qHTS for inhibitors of binding or entry into cells for Marburg Virus. Potency, µM (doses to about 37.8 µM), for inactives: at the highest dose activity change, negative = inhibition, actives largely listed as inhibitors. AID 540276, 2011. actives 1.8% (n = 300,000). Marburg virus pseudotyped entry inhibition, cell reporter; calls by dose curve; tested in HEK293 cells; also: potency is read from the fitted curve at half-maximal effect; % is scaled to controls: 0 for no effect and ±100 for the full control effect
Lassa entry inh: qHTS for Inhibitors of binding or entry into cells for Lassa Virus; Lassa virus pseudotype entry inhibition, cell reporter; Potency, µM (titrated, usually from 37.9 µM), inactives show top-dose activity change, negative = inhibition, hits mostly inhibitors; actives 1.2% (n = 300,000); AID 540256, 2011; calls by dose curve; tested in HEK293 cells; also: potency is read from the fitted curve at half-maximal effect; % is scaled to controls: 0 for no effect and ±100 for the full control effect; nearly all actives have a fitted effect of over 50% in size
Numbers without * were called inactive; ? = inconclusive; . = no result given; [ ] = remark or other dose.

SMILES	SARS PLP yeast	FMDV inh	HCMV antiviral	HCV inhibitor	Marburg entry inh	Lassa entry inh
CCc1cc2c(=O)n(Cc3ccco3)c(SCC(=O)N(C)C3CCS(=O)(=O)C3)nc2s1 (stereo unspecified)	-2.5%	-8.5%	-40.0	?	1.6%[46.1 µM]	?
O=C(NC1CCCCC1)N1CCN(Cc2ccco2)CC1	0.6%	13.5%	-63.2*	11.2%	13.0%[46.1 µM]	8.7%
COc1ccc(N[C@H]2CC(=O)N(C)C2=O)cc1	.	.	.	.	4.2%	.
O=[N+]([O-])c1ccc(NS(=O)(=O)c2ccc(Cl)c(Cl)c2)cc1	.	9.8%	-63.7*	.	.	.
CC(C)[C@H](NC(=O)OCc1ccccc1)C(=O)NCc1ccccc1	-3.4%	-24.2%	6.6	7.6%	19.3%	-28.1%
C=CCCC(=O)N[C@H]1CC[C@@]23CCCN2C(=O)CCC[C@H]3[C@H]1Cc1ccccc1	.	.	26.5	.	.	.
COC(=O)c1ccccc1NC(=O)Cn1c(=O)nc(-c2ccccc2)c2cc(Cl)ccc21	.	17.9%	-39.0	.	.	-27.4%[46.1 µM]
CC(C)c1ccc(COC(=O)CN2C(=O)NC3(CCCCC3C)C2=O)cc1 (stereo unspecified)	2.0%	0.0%	-0.2	14.1µM*	?	?
Cc1cccc(N(Cc2ccccc2)C(=O)CCl)c1	-0.7%	12.6µM*	-115.9*	3.98µM*	?	-13.5%
COc1ccc(-c2nn(-c3ccccc3)cc2C(=O)N2c3ccc(C)cc3C3CN(C)CCC32)cc1 (stereo unspecified)	0.5%	-2.8%	?	-24.9%	?	11.2µM*
COc1ccc(/C=C2\SC(=S)N(CCCC(=O)NNC(=O)c3ccccc3O)C2=O)cc1	1.7%	4.47µM*	-75.2*	?	?	2.24µM*
Cc1ccc(O)c(-c2cc(-c3cccc(F)c3)n[nH]2)c1	-29.9%	35.9%	69.0	10µM*	?	?
Cc1cc(C)c(S(=O)(=O)NCc2ccncc2)c(C)c1	-3.1%	-1.5%	-83.7*	?	?	?
C[C@@]12C(=O)N(c3cccc(Cl)c3)C(=O)N1[C@@H]1c3ccccc3OC[C@@H]1[C@H]2c1ccccc1	-0.8%	0.0%	94.4	?	.	.
COc1ccc(Nc2cc(C(=O)NCCCN(C)C3CCCCC3)c3ccccc3n2)c(OC)c1	.	-0.1%	-31.8	.	?	?
COc1ccccc1C(=O)Nc1ncc2c(n1)CC(c1ccco1)CC2=O (stereo unspecified)	7.9%	.	-84.3*	?	-3.3%	-4.3%
O=C(CNC(=O)c1cccc(Br)c1)N/N=C/c1ccc2c(c1)OCO2	2.1%	38.1%	-74.2*	4.5%	21.8%[46.1 µM]	13.0%[46.1 µM]
Cc1ccc2c(c1)CN(CCNC(=O)c1cccc(Cn3cccn3)c1)CC(C)O2 (stereo unspecified)	.	25.5%	.	.	.	.
CCOC(=O)c1oc2ccccc2c1CN1CCN(c2ccccc2)CC1	-4.0%	?	6.4	-3.5%	-12.4%[46.1 µM]	?
O=c1cc(N2CCN(c3cccc(Cl)c3)CC2)[nH]c(=O)n1C1CCCCC1	1.4%	-8.8%	-92.8*	-32.2%	6.0%	0.4%
CCN(CC)S(=O)(=O)c1ccc(NCc2ccccn2)nc1	-0.2%	12.5%	3.2	9.2%	.	.
CC1(C(=O)NS(=O)(=O)c2ccc(C#N)cc2)CCN1C(=O)Cc1ccc(-c2ccccc2)cc1 (stereo unspecified)	.	-7.3%	13.5	.	.	.
COc1ccc(CCNC2=C(Cl)C(=O)N(CCc3ccc(OC)c(OC)c3)C2=O)cc1OC	1.5%	10µM*	44.0	2.51µM*	?	?
O=C(Nc1nc(-c2ccc(Br)cc2)cs1)c1cccnc1	1.6%	-16.9%	-63.6*	-29.9%	-26.8%[46.1 µM]	-2.2%
Nc1nc(Nc2ccccc2)nc(N2CCOCC2)c1[N+](=O)[O-]	11.6%	-9.0%	-4.7	0.2%	-46.0%	?
CCCNC(=O)Cn1c(=O)c2cccn2c2cccnc21	.	-1.2%	-80.6*	.	.	6.5%[46.1 µM]
COc1ccc(Cl)cc1NC(=O)c1ccc2nc(Cc3ccccc3)oc2c1	.	-19.6%	-32.6	.	.	-0.9%[46.1 µM]
CCCCCn1c(SCc2ccncc2)nc2cc(C(=O)NCc3ccco3)ccc2c1=O	-8.1%	?	-38.4	14.1µM*	-4.6%	-5.8%

Source: PubChem BioAssay
